Test results: the supplement of paper PMC7057948, “A genome-wide approach for identification and characterisation of metabolite-inducible systems” (Nature Communications, 2020)

What was measured:
Test in all cases: relative induction of RFP reporter vs primary effector (background-corrected); higher = stronger activation of the biosensor
Conditions in all cases: inducer concentration 5 mM; 6 h; Cupriavidus necator H16; minimal medium + 0.4% gluconate
[1] = tested on: AcoR/P_H16_RS19445 acetoin biosensor (pEH052)
Procedure: (§1)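 C. necator H16 strains, each carrying one of 21 transcription factor/inducible promoter–mRFP biosensor plasmids, were grown in minimal medium in 96-well plates (robotic platform). Each was exposed to 46 structurally or metabolically related compounds at 5 mM at 30 °C. OD-normalised RFP fluorescence was read 6 h later and expressed as relative induction (%) = 100 × (FL compound − FL uninduced)/(FL primary inducer − FL uninduced); mean of n=4.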

[2] = tested on: AraC/P_araBAD L-arabinose biosensor (pEH176)
Procedure: as §1

[3] = tested on: BenM/P_H16_RS09790 benzoate biosensor (pEH148)
Procedure: as §1

[4] = tested on: FdsR/P_H16_RS03165 formate biosensor (pEH134)
Procedure: as §1

[5] = tested on: GabR/P_H16_RS23655 GABA biosensor (pEH256)
Procedure: as §1

[6] = tested on: HpdR/P_H16_RS18295 3-hydroxypropanoate biosensor (pEH010)
Procedure: as §1

[7] = tested on: KynR/P_H16_RS14030 L-kynurenine biosensor (pEH136)
Procedure: as §1

[8] = tested on: NahR/P_H16_RS08125 salicylate biosensor (pEH042)
Procedure: as §1

[9] = tested on: OapR/P_H16_RS01330 beta-alanine biosensor (pEH147)
Procedure: as §1

[10] = tested on: PcaQ/P_H16_RS30145 3,4-dihydroxybenzoate biosensor (pEH161)
Procedure: as §1

[11] = tested on: PhgR/P_H16_RS05530 phenylglyoxylate biosensor (pEH155)
Procedure: as §1

[12] = tested on: PhhR/P_H16_RS18365 L-phenylalanine biosensor (pEH137)
Procedure: as §1

[13] = tested on: SauR/P_H16_RS13695 sulfonatoacetate biosensor (pEH157)
Procedure: as §1

[14] = tested on: TtdR/P_H16_RS10665 tartrate biosensor (pEH083)
Procedure: as §1

[15] = tested on: XdhR/P_H16_RS05055 xanthine biosensor (pEH154)
Procedure: as §1

[16] = tested on: heterologous inducible system pEH002 (rhamnose/acrylate/cumate/itaconate set)
Procedure: as §1

[17] = tested on: heterologous inducible system pEH020 (rhamnose/acrylate/cumate/itaconate set)
Procedure: as §1

[18] = tested on: heterologous inducible system pEH040 (rhamnose/acrylate/cumate/itaconate set)
Procedure: as §1

[19] = tested on: heterologous inducible system pEH086 (rhamnose/acrylate/cumate/itaconate set)
Procedure: as §1

[20] = tested on: BadR/P_H16_RS27200 cyclohexanecarboxylate biosensor (pEH159)
Procedure: as §1
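Also: RFP excited at 585 nm with emission read at 620 nm, culture medium blanks subtracted from fluorescence and absorbance prior to normalisation.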

Compound: O=C(O)CC(=O)C(=O)O [oxaloacetate]
- relative induction of RFP reporter [1]: 0.0874%
- relative induction of RFP reporter [2]: -0.00919%
- relative induction of RFP reporter [3]: -0.0305%
- relative induction of RFP reporter [4]: 2.96%
- relative induction of RFP reporter [5]: -0.991%
- relative induction of RFP reporter [6]: 0.0505%
- relative induction of RFP reporter [7]: -0.384%
- relative induction of RFP reporter [8]: 0.0244%
- relative induction of RFP reporter [9]: 0.302%
- relative induction of RFP reporter [10]: -0.0492%
- relative induction of RFP reporter [11]: -0.502%
- relative induction of RFP reporter [12]: -0.153%
- relative induction of RFP reporter [13]: 0.016%
- relative induction of RFP reporter [14]: -0.0827%
- relative induction of RFP reporter [15]: -0.199%
- relative induction of RFP reporter [16]: 0.0189%
- relative induction of RFP reporter [17]: -0.323%
- relative induction of RFP reporter [18]: -0.91%
- relative induction of RFP reporter [19]: -0.0639%

Compound: O=c1cc[nH]c(=O)[nH]1 [uracil]
- relative induction of RFP reporter [1]: -0.264%
- relative induction of RFP reporter [2]: -0.0292%
- relative induction of RFP reporter [3]: -0.0102%
- relative induction of RFP reporter [4]: 2.09%
- relative induction of RFP reporter [5]: 0.468%
- relative induction of RFP reporter [6]: 0.292%
- relative induction of RFP reporter [7]: 1.02%
- relative induction of RFP reporter [8]: 0.0235%
- relative induction of RFP reporter [9]: 0.971%
- relative induction of RFP reporter [10]: -0.0843%
- relative induction of RFP reporter [11]: -0.376%
- relative induction of RFP reporter [12]: 0.347%
- relative induction of RFP reporter [13]: -0.0169%
- relative induction of RFP reporter [14]: -0.0341%
- relative induction of RFP reporter [15]: 0.952%
- relative induction of RFP reporter [16]: 0.0212%
- relative induction of RFP reporter [17]: 0.742%
- relative induction of RFP reporter [18]: -0.00512%
- relative induction of RFP reporter [19]: 0.875%

Compound: OC[C@@H](O)[C@@H](O)[C@H](O)[C@H](O)CO [D-mannitol]
- relative induction of RFP reporter [1]: 4.32%
- relative induction of RFP reporter [2]: -0.00626%
- relative induction of RFP reporter [3]: 0.00493%
- relative induction of RFP reporter [4]: -0.914%
- relative induction of RFP reporter [5]: -0.506%
- relative induction of RFP reporter [6]: -0.0887%
- relative induction of RFP reporter [7]: 0.488%
- relative induction of RFP reporter [8]: 0.0228%
- relative induction of RFP reporter [9]: -0.205%
- relative induction of RFP reporter [10]: 0.0552%
- relative induction of RFP reporter [11]: -0.267%
- relative induction of RFP reporter [12]: 0.344%
- relative induction of RFP reporter [13]: 0.0255%
- relative induction of RFP reporter [14]: 0.195%
- relative induction of RFP reporter [15]: -0.267%
- relative induction of RFP reporter [16]: -0.000622%
- relative induction of RFP reporter [17]: -0.0264%
- relative induction of RFP reporter [18]: 0.166%
- relative induction of RFP reporter [19]: 0.0103%

Compound: NCC(N)C(=O)O (stereo not given) [2,3-diaminopropanoate]
- relative induction of RFP reporter [1]: 0.396%
- relative induction of RFP reporter [2]: 0.013%
- relative induction of RFP reporter [3]: 0.0534%
- relative induction of RFP reporter [4]: -1.38%
- relative induction of RFP reporter [5]: -1.16%
- relative induction of RFP reporter [6]: 0.349%
- relative induction of RFP reporter [7]: -0.43%
- relative induction of RFP reporter [8]: 0.0162%
- relative induction of RFP reporter [9]: 0.656%
- relative induction of RFP reporter [10]: -0.0605%
- relative induction of RFP reporter [11]: -0.221%
- relative induction of RFP reporter [12]: 0.0532%
- relative induction of RFP reporter [13]: -0.0132%
- relative induction of RFP reporter [14]: -0.586%
- relative induction of RFP reporter [15]: -0.1%
- relative induction of RFP reporter [16]: 0.0204%
- relative induction of RFP reporter [17]: -0.419%
- relative induction of RFP reporter [18]: 2.94%
- relative induction of RFP reporter [19]: 0.484%

Compound: N[C@@H](Cc1c[nH]c2ccccc12)C(=O)O [L-tryptophan]
- relative induction of RFP reporter [1]: -1.3%
- relative induction of RFP reporter [2]: 0.00791%
- relative induction of RFP reporter [20]: -0.253%
- relative induction of RFP reporter [3]: -0.0226%
- relative induction of RFP reporter [4]: 34.8%
- relative induction of RFP reporter [5]: -1.31%
- relative induction of RFP reporter [6]: -0.00554%
- relative induction of RFP reporter [7]: 65.7%
- relative induction of RFP reporter [8]: 0.00282%
- relative induction of RFP reporter [9]: -0.39%
- relative induction of RFP reporter [10]: -0.161%
- relative induction of RFP reporter [11]: -0.235%
- relative induction of RFP reporter [12]: 1.21%
- relative induction of RFP reporter [13]: 0.0508%
- relative induction of RFP reporter [14]: -0.293%
- relative induction of RFP reporter [15]: -0.684%
- relative induction of RFP reporter [16]: 0.00955%
- relative induction of RFP reporter [17]: -1.17%
- relative induction of RFP reporter [18]: -1.03%
- relative induction of RFP reporter [19]: -0.228%

Compound: O=S(=O)(O)CCO [isethionate]
- relative induction of RFP reporter [1]: -1.41%
- relative induction of RFP reporter [2]: -0.00384%
- relative induction of RFP reporter [3]: -0.0202%
- relative induction of RFP reporter [4]: -5.83%
- relative induction of RFP reporter [5]: -2.12%
- relative induction of RFP reporter [6]: -0.0757%
- relative induction of RFP reporter [7]: 0.0938%
- relative induction of RFP reporter [8]: 0.0152%
- relative induction of RFP reporter [9]: -0.424%
- relative induction of RFP reporter [10]: 6.61%
- relative induction of RFP reporter [11]: -0.518%
- relative induction of RFP reporter [12]: -0.0754%
- relative induction of RFP reporter [13]: 1.56%
- relative induction of RFP reporter [14]: 2.47%
- relative induction of RFP reporter [15]: -0.627%
- relative induction of RFP reporter [16]: 0.0178%
- relative induction of RFP reporter [17]: -1.34%
- relative induction of RFP reporter [18]: -1.22%
- relative induction of RFP reporter [19]: -0.0664%
